According to PubChem BioAssay:
For some of these results: Potency and affinity values are given separately. Calls of active or inactive are those of the source. Unless noted, no stated cut-off is given here; in the data, active means inhibition above about 80%; inactive means the rest.

Legend:
[1] = blockers of polyQ-driven CASP3 activation – cell-based (AID 1583); conditions: polyglutamine-induced caspase-3 activation, cell assay; stronger effect = higher value;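 tested at 10 µM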
[2] = yeast 75Q aggregation reduction – 75Q-TubU reporter (AID 1593); conditions: Yeast 75Q polyglutamine aggregation reporter
[3] = restoration of touch response, mutant HTT neurons – whole organism, C. elegans mechanosensory neurons, N-terminal huntingtin (AID 1599); conditions: C. elegans polyQ-huntingtin mechanosensory neurons, stronger effect = higher value
[4] = blockers of cytochrome c efflux from mitochondria – biochemical, purified mitochondria (AID 1603); conditions: stronger effect = lower value;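 further: mouse liver mitochondria challenged with calcium chloride; signal normalized to the plate average as 100%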
[5] = polyglutamine aggregate formation blockers (AID 1604); conditions: polyglutamine-induced protein aggregation inhibition assay; stronger effect = higher value; tested at 2.5 µM
[6] = glutamate transport activators, MN-1 cells, MN-1 cell line (AID 1612); conditions: MN-1 motor neuron cells, stronger effect = higher value;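 further: tested at 1 µM final; 0% = mean of DMSO vehicle wells on each plate; positive means more glutamate uptake than control and negative means less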
[7] = GFP-Q80 aggregate reduction, neuronal-like cells, cell-based, NGF-treated PC12, GFPQ80 (AID 1614); conditions: PC12 NGF-treated GFP-polyQ80 inclusion reduction;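 further: lower means fewer inclusions and 0 means no inclusions at all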
[8] = 75Q-TubH aggregate inhibition, S. cerevisiae, yeast (AID 1616); conditions: S. cerevisiae 75Q-TubH polyglutamine aggregation suppression; stronger effect = higher value
[9] = growth inhibition, single agent or in combination, cell-based, chromothripsis tumors, cisplatin or BGB combos (AID 1671449); conditions: LFS_MB_P medulloblastoma cells;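 further: cells exposed for 96 hours; 0% = vehicle DMSO and 100% = killing by high DMSO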
[10] = growth inhibition, single agent and combos, cell-based, chromothripsis tumors, cisplatin or BGB combos (AID 1671450); conditions: HDN33 neuroblastoma cells, stronger effect = higher value;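 further: cells exposed to compound for four days; 0% = vehicle DMSO and 100% = cell killing by high DMSO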
[11] = growth inhibition, single agents and combos, ICB984, cell-based, cisplatin or BGB combos, synergistic combos for chromothripsis tumors (AID 1671451; call rule not given here;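 further: cells exposed for 96 hours before readout; 0% = vehicle DMSO and 100% = killing by high DMSO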); conditions: ICB984 medulloblastoma cells, drug combinations, stronger effect = higher value
[12] = growth inhibition, single agents and combos, LFS_MB_1R, cell-based, cisplatin or BGB combos, synergistic combos for chromothripsis tumors (AID 1671452); conditions: LFS_MB_1R medulloblastoma cells, stronger effect = higher value;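 further: cells exposed for 96 hours before readout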
[13] = growth inhibition, single agents and combos, HTB85, cell-based, BGB or cisplatin IC20 combos, synergistic combos for chromothripsis tumors (AID 1671453); conditions: HTB85 osteosarcoma cells, drug combinations, stronger effect = higher value;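 further: cells exposed for 96 hours before readout; 0% = vehicle DMSO and 100% = high DMSO killing control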
[14] = growth inhibition, single agents and combos, CRL2098, cell-based, BGB or cisplatin IC20 combos, synergistic combos for chromothripsis tumors (AID 1671454); conditions: CRL2098 osteosarcoma cells, drug combinations, stronger effect = higher value;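 further: cells exposed for 96 h before readout; 0% = vehicle DMSO and 100% = killing by high DMSO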
[15] = growth inhibition, single agents and combos, HD-MB03, cell-based, BGB or cisplatin IC20 combos, synergistic combos for chromothripsis tumors (AID 1671455; in the data active means inhibition above about 83%;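 further: 0% = vehicle DMSO and 100% = high DMSO as cytotoxic control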); conditions: HD-MB03 medulloblastoma cells, stronger effect = higher value
[16] = growth inhibition, single agents and combos, UWB1.289, cell-based, BGB or cisplatin combos, synergistic combos for chromothripsis tumors (AID 1671456); conditions: UWB1.289 ovarian carcinoma cells, stronger effect = higher value;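 further: cells exposed to compound for four days; 0% = vehicle DMSO and 100% = killing by high DMSO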
[17] = growth inhibition, single agents and combos, LFS_MB_2R, cell-based, cisplatin combos, synergistic combos for chromothripsis tumors (AID 1671457); conditions: LFS_MB_2R medulloblastoma cells, stronger effect = higher value;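 further: cells exposed to compound for four days before readout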
[18] = growth inhibition, MDA-MB-436, cell-based, BGB or cisplatin combos, synergistic combos for chromothripsis tumors (AID 1671458; call rule not given here;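 further: cells exposed for 96 hours; 0% = vehicle DMSO and 100% = killing by high DMSO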); conditions: MDA-MB-436 breast carcinoma growth inhibition, drug combinations, stronger effect = higher value
[19] = UWB1.289_BRCA1 ovarian cancer growth, cell-based, BGB or cisplatin combinations (AID 1671459); conditions: UWB1.289 BRCA1 ovarian carcinoma, drug combinations, stronger effect = higher value
[20] = drug combination toxicity in non-malignant astrocytes – cell-based, BGB or cisplatin IC20 combos, cytotoxicity control for chromothriptic childhood tumor combination screen (AID 1671460); conditions: Human astrocytes, viability inhibition, drug combinations, at 0.5 µM, stronger effect = higher value;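 further: cells exposed to compounds for 96 hours before viability readout; 0% = vehicle and 100% = killing control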
[21] = BT084 cell growth, single and combined drugs, ICGC_MB145, cisplatin and BGB IC40 combos (AID 1671461); conditions: BT084 medulloblastoma cells, drug combinations, stronger effect = higher value;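 further: cells exposed to drugs for 96 hours; 0% = vehicle DMSO and 100% = high DMSO full killing control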
[22] = RCMB18 cell growth, single agent and combined, cisplatin and BGB IC40 combos (AID 1671462); conditions: RCMB18 medulloblastoma cells, stronger effect = higher value;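 further: cells exposed to compound for four days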
[23] = CRL1545 cell growth, single agent and combined, cisplatin and BGB IC20 combos (AID 1671464); conditions: CRL1545 osteosarcoma cells, stronger effect = higher value;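 further: cells exposed to compound for 96 hours before readout; 0% = vehicle DMSO and 100% = high DMSO killing control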
[24] = measured here: combination with BGB IC40, at 0.05 µM
[25] = measured here: with BGB IC20 combination, at 0.5 µM
[26] = measured here: with cisplatin IC20 combination, at 0.5 µM
[27] = measured here: combination with cisplatin, at 0.5 µM
[28] = measured here: combination with cisplatin, at 5 µM

SMILES: CCC1(c2ccccc2)C(=O)NC(=O)NC1=O
- inhibition [1]: -1.25%
- score [2]: 1.23
- rescue above control [3]: 9.64
- cytochrome c release ratio [4]: 0.88
- inhibition of aggregation [5]: 45.6%
- glutamate uptake change [6]: 11.7%
- inclusion score [7]: 2
- aggregation suppression score [8]: 1.66
- inhibition ([9]; at 0.5 µM, stronger effect = higher value): 93.2% (active)
- inhibition ([9]; measured here: combination with BGB IC20, at 0.005 µM): -28.1%
- inhibition ([9]; measured here: combination with BGB IC40, at 0.005 µM): -59.2%
- inhibition [9, 24]: -45.6%
- inhibition ([9]; measured here: combination with cisplatin, at 0.5 µM, stronger effect = higher value): 121%
- inhibition ([9]; measured here: combination with cisplatin, at 5 µM, stronger effect = higher value): -2.25%
- inhibition ([10]; BGB combo, at 5 µM): -9.62%
- inhibition ([10]; at 0.5 µM): -12.9% (inactive)
- inhibition ([10]; cisplatin combo, at 5 µM): -2.75%
- inhibition [10, 25]: -25.3%
- inhibition [10, 26]: -2.08%
- inhibition ([10]; single agent, at 5 µM): 3.79%
- inhibition ([11]; BGB IC20 combo, at 0.005 µM): -3.73%
- inhibition ([11]; BGB IC40 combo, at 0.005 µM): -9.29%
- inhibition ([11]; BGB IC40 combo, at 0.05 µM): -3.16%
- inhibition ([11]; at 0.5 µM): -22.9% (inactive)
- inhibition ([11]; cisplatin combo, at 0.05 µM): -8.4%
- inhibition ([11]; cisplatin combo, at 0.5 µM): -26.1%
- inhibition ([11]; cisplatin combo, at 5 µM): -13.3%
- inhibition ([11]; measured here: 5 uM single agent, at 5 µM): -22.7%
- inhibition ([12]; at 0.5 µM): -18.1% (inactive)
- inhibition [12, 24]: -31.8%
- inhibition [12, 27]: -10.4%
- inhibition [12, 28]: 5.72%
- inhibition ([13]; at 0.5 µM): -10.5% (inactive)
- inhibition ([13]; measured here: with BGB IC20, at 0.5 µM): -10.6%
- inhibition ([13]; measured here: with BGB IC20, at 5 µM): 7.72%
- inhibition ([13]; measured here: with cisplatin IC20, at 0.5 µM): -9.45%
- inhibition ([13]; measured here: with cisplatin IC20, at 5 µM): 10.2%
- inhibition ([13]; single agent, at 5 µM): -5.59%
- inhibition ([14]; at 0.5 µM): -52.1% (inactive)
- inhibition ([14]; measured here: combination with BGB at IC20, at 0.5 µM): -60.5%
- inhibition ([14]; measured here: combination with cisplatin at IC20, at 0.5 µM): -54.7%
- inhibition ([15]; at 0.5 µM): -4.07% (inactive)
- inhibition ([15]; measured here: combo with BGB at IC20, at 0.5 µM): 2.98%
- inhibition ([15]; measured here: combo with cisplatin at IC20, at 0.5 µM): -10.5%
- inhibition ([16]; at 0.5 µM): -5.54% (inactive)
- inhibition ([16]; measured here: inhibition with BGB combination, at 0.05 µM): -21.7%
- inhibition ([16]; measured here: inhibition with cisplatin combination, at 0.05 µM): -12%
- inhibition ([17]; at 0.5 µM): -20.1% (inactive)
- inhibition [17, 27]: -6.12%
- inhibition [17, 28]: 0.169%
- inhibition ([18]; at 0.5 µM): -2.75% (inactive)
- inhibition ([18]; measured here: BGB combination, at 0.5 µM): -2.38%
- inhibition ([18]; measured here: BGB combination, at 5 µM): 1.86%
- inhibition ([18]; measured here: cisplatin combination, at 0.5 µM): -5.56%
- inhibition ([18]; measured here: cisplatin combination, at 5 µM): -1.94%
- inhibition ([19]; BGB combination, concentration series, at 5 µM): 22.9%
- inhibition ([19]; at 0.5 µM): -1.68% (inactive)
- inhibition ([19]; cisplatin combination, concentration series, at 5 µM): 16%
- inhibition [20]: 10.1% (inactive)
- inhibition ([20]; measured here: combo with BGB IC20): 11.5%
- inhibition ([20]; measured here: combo with cisplatin IC20): 13.6%
- inhibition ([21]; at 0.5 µM): 3.01% (inactive)
- inhibition ([21]; cisplatin combination, at 0.5 µM): 4.39%
- inhibition ([21]; cisplatin combination, at 5 µM): 0.177%
- inhibition ([21]; measured here: BGB IC40 combination 0.05 uM, at 0.05 µM): -27.4%
- inhibition ([21]; single agent, at 5 µM): 8.07%
- inhibition ([22]; at 0.5 µM): 1.72% (inactive)
- inhibition ([22]; cisplatin combo, at 5 µM): 5.8%
- inhibition ([22]; measured here: BGB IC40 combination, at 0.05 µM): -18.8%
- inhibition [22, 27]: -11.9%
- inhibition ([22]; single agent, at 5 µM): 10.7%
- inhibition ([23]; at 0.5 µM): -19.2% (inactive)
- inhibition [23, 25]: -11.8%
- inhibition [23, 26]: -24.8%
- inhibition ([23]; single agent, at 0.05 µM): 8.97%
- inhibition ([23]; single agent, at 5 µM): -18.2%
